Source: PubChem
In the library only some 12% were active in any assay of this set; here they are far more common.
JMJD2A Tudor inh: inhibitors of human JMJD2A Tudor domain; Potency, µM (series often up to 114 µM), for inactives: top-dose activity change, negative = inhibition, usual class: inhibitors; AlphaScreen JMJD2A-Tudor / H3K4me3 peptide binding; actives 4.4% (n = 390,000); note: % is set by controls: 0 for no effect and ±100 for the full control effect; nearly all actives have a fitted effect of over 50% in size
HP1b binding inh: HP1-beta chromodomain-methylated histone interaction inhibition; P83916; Potency, µM (series often up to 114 µM), without a hit: at the top dose activity change, negative = inhibition, hits mostly inhibitors; actives 0.56% (n = 390,000); AlphaScreen HP1-beta / biotin-H3K9me3 peptide binding; note: nearly all actives have a fitted effect of over 70% in size
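Compound inhibition of the preformed complex between 50 nM HP1-beta and 50 nM biotinylated H3K9me3 peptide was read by AlphaScreen. Buffer was PBS pH 7.4 with 0.01% Tween-20. Incubations ran 30 min at room temperature, with 10 ug/mL donor/acceptor beads.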
BAZ2B block: blocks human BAZ2B. actives 4.4% (n = 360,000). AID 504333. Q9UIF8. Potency, µM (top dose mostly 114 µM), for inactives: at the top dose activity change, negative = inhibition, usual class: inhibitors. AlphaScreen BAZ2B-H3K14Ac peptide displacement; note: % is set by controls: 0 for no effect and ±100 for the full control effect; nearly all actives have a fitted effect of over 60% in size
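AlphaScreen displacement of biotin-H3(5-23)K14Ac peptide (50 nM final) from BAZ2B (50 nM final) in PBS pH 7.4, 0.01% Tween-20; complex preformed 30 min RT, then compounds (top 110 uM) 30 min RT, beads 20 min dark.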
Sfp inh: Sfp phosphopantetheinyl transferase inhibition; Q9F4F7; Biochemical Sfp PPTase activity, qHTS; Potency, µM, for inactives: largest response in the series, negative = inhibition, hits mostly inhibitors; actives 3.5% (n = 310,000); AID 1490;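 note: the enzyme is Sfp with the accession as filed and its product quenches rhodamine fluorescence; 0% = enzyme reaction without inhibitor and -100% = no enzyme wells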
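With Hepes-Na pH 7.6 buffer containing 10 mM MgCl2, Sfp (15 nM) modified BHQ-2-YbbR (12.5 uM) using rhodamine-CoA (5 uM). Two reads 30 minutes apart at 525/598 nm yielded each well's rate.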
L3MBTL1 inh: blocks human L3MBTL1; Q9Y468; AlphaScreen L3MBTL1–H3K9me1 peptide binding; Potency, µM (series often up to 57.1 µM), for the others: top-dose activity, negative = inhibition, actives largely listed as inhibitors; actives 0.66% (n = 230,000); AID 485360; note: % is set by controls: 0 for no effect and ±100 for the full control effect; nearly all actives have a fitted effect of over 60% in size
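First, the protein-peptide complex forms for 30 min at room temperature (L3MBTL1 50 nM, biotinylated H3K9me1 peptide 75 nM). Next, compounds are pin-transferred and incubated 30 min. Finally, AlphaScreen beads are added and read after 30 min.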
G9a inh: blocks human histone lysine methyltransferase G9a; G9a H3K9 monomethylation, AlphaScreen, 2 h; Potency, µM (series often up to 102 µM), inactives show at the top dose activity, negative = inhibition, usual class: inhibitors; AID 504332; Q96KQ7; actives 8.8% (n = 350,000); note: % is set by controls: 0 for no effect and ±100 for the full control effect; nearly all actives have a fitted effect of over 75% in size
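Step 1: enzyme (final 20 nM) with compound, 15 min RT. Step 2: substrate peptide 500 nM and SAM 20 uM, 2 h RT. Step 3: anti-H3K9me1 antibody and AlphaScreen beads, 10 min, then plate read.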
Active calls of the source: *; ? = inconclusive; · = no result given; [ ] = another dose, or the depositor's remark. Calls come from the whole dose curve; as a rule, active = well fitted curve in the direction sought with a large enough effect; inconclusive = small, poorly fitted or top-dose-only effect, or another doubt; inactive = no such curve, though single readings can be large; an effect the other way counts as inactive or inconclusive. Potency is the fitted concentration of half-maximal effect.

SMILES	JMJD2A Tudor inh	HP1b binding inh	BAZ2B block	Sfp inh	L3MBTL1 inh	G9a inh
COc1cc(NC(=O)Cn2nc(C(F)(F)F)c3c2CCCC3)c(OC)cc1Cl	3%	29%	-2%	·	·	6%[59 µM]
COC(=O)C/C(C)=N/Nc1ccc(S(=O)(=O)N2CCCC2)cc1[N+](=O)[O-]	-32%	-1%	?	-13%	-11%	45µM*
Cc1cc(C)n(-c2ncc3c(n2)N(CCO)CCOC3=O)n1	-18%	21%	4%	-16%	14%	·
CN(C)CCN(C(=O)c1ccc(S(=O)(=O)N(C)c2ccccc2)cc1)c1nc2ccc(Cl)cc2s1	?	16%	-5%	0%	·	·
COC(=O)[C@@H](NC(=O)N1CCc2nc(-c3ccccc3)c3c(c2C1)CO[C@@H](C)C3)C(C)C	·	·	·	-3%	·	·
CCC(C)(C)n1nnnc1C(c1ccc(O)cc1)N1CCc2ccccc2C1 (stereo not given)	89µM*	?	-35%	14µM*	-1%	2.5µM*
COCCCNC(=S)Nc1cccc(S(=O)(=O)NC2=NCCC2)c1	-11%	33%	1%	19%	12%	0%
COC(=O)c1c(NC(=O)Cc2cccs2)sc2c1CCC(C)C2 (stereo not given)	-11%	-11%	-5%	20µM*	-1%	?
CC1=C(C(=O)Nc2ccccc2)C(c2ccc(O)cc2)n2nc(-c3ccc(Cl)cc3)nc2N1 (stereo not given)	-14%	32%	?	·	·	16%[59 µM]
COc1ccc(C2OCC(C)([N+](=O)[O-])CO2)cc1 (stereo not given)	-14%	12%	·	·	·	·
CCOC(=O)C1(Cc2ccccc2C(F)(F)F)CCN(C(C)CSC)CC1 (stereo not given)	-24%	31%	-30%	9%	-20%	-20%
CCc1ccc(N2CC(C(=O)Nc3nc4ccc(S(C)(=O)=O)cc4s3)CC2=O)cc1 (stereo not given)	-21%	-33%	-2%	-22%	·	40µM*
O=C(O)CC1CCC1CC(=O)O (stereo not given)	-3%	16%	·	·	·	·
COc1ccc(-c2c3c(=O)n(C)c(=O)n(C)c3cn2Cc2ccccn2)cc1	-36%	40%	50µM*	?	-1%	?
O=C(NNC(=S)Nc1cccc(Cl)c1)c1ccccc1	-21%	19%	-9%	10%	·	35µM*
COCCCNc1nc2ccccc2nc1NS(=O)(=O)c1cccc(C)c1	7%	17%	-4%	15%	·	-12%
C#CCOCCOCCOCCNc1nc(N2CCN(C(=O)[C@H](CCC(=O)O)n3cc(C(N)CC(C)C)nn3)CC2)nc(N2CCN(C(=O)[C@H](Cc3cc4ccccc4[nH]3)n3cc(C(N)CC(C)C)nn3)CC2)n1 (stereo not given in full)	?	12%	50µM*	17%	-22%	?
CN(C)S(=O)(=O)c1ccc(C(=O)NCC2CC2(Cl)Cl)cc1 (stereo not given)	13µM*	-7%	12%	-1%	·	2%[59 µM]
O=C(/C=C/c1ccc(OCc2cccc(Cl)c2)cc1)N1CCOCC1	-18%	37%	-26%	-7%	14%	4%
NC(=S)N/N=C/c1ccc(-c2cc(Cl)cc(Cl)c2)o1	-35%	9%	-33%	50µM*	·	13µM*
CC(C)CN(CC(C)C)C(=O)C1CCCN(S(=O)(=O)c2ccc3c(c2)oc(=O)n3C)C1 (stereo not given)	-1%	59%	0%	·	·	8%[59 µM]
COc1ccc(CN2CCNC(=O)C2CC(=O)N(C)Cc2nccs2)cc1OC (stereo not given)	-16%	28%	0%	-13%	·	·
CCOc1ccc(-c2nnc3ccc(SCC(=O)N4CCCCC4)nn23)cc1	-9%	66%	8%	14%	2%	35µM*
Cn1cccc1CNC1CCCCC1	-15%	7%	-32%	8%	·	50µM*
CCN1CCCC1CNC(=O)c1cc2c(-c3ccc(Cl)cc3)nn(C)c2s1 (stereo not given)	-34%	4%	-27%	6%	·	79µM*
CC1=C(C(N)=O)C(c2ccc(C)cc2)n2nc(SCc3ccccc3)nc2N1 (stereo not given)	-1%	37%	-3%	·	·	-24%[59 µM]
CC(OC(=O)c1ccc([N+](=O)[O-])o1)C(=O)Nc1nc(-c2ccc(F)c(F)c2)cs1 (stereo not given)	?	-19%	?	·	-19%	28µM*
